In PubChem BioAssay one finds composite z-score, z-score and composite Z-score data, which are given here for five compounds.

SMILES strings stand for the structures. The source made the active and inactive calls.

For experiment [1], the system named is Human papillomavirus type 1a protein E7 (residues 44-93). As to the kind of experiment: small molecules binding HPV E7 44-93 – biochemical, small-molecule microarray, residues 44-93, 635 nm fluorescence, primary screen (AID 1108).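 Note: E7 fragment applied at 1 µg/mL in TBST for 1 h at 4 C; score combines spot fluorescence with its signal to noise ratio.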 To be noted: fluorescence 635 nm, higher = more signal.
The nature of experiment [2]: hepatitis C replication reporter changes, two-sided – Huh7 cells, luciferase reporter, HCV replication inhibitor project, primary screen (AID 1109).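 Note: huh7 hepatoma cells harbouring a luciferase neomycin HCV replicon reporter; luciferase luminescence as measure of HCV replicon replication; test concentration not given here.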 To be noted: Huh7 HCV replicon luciferase reporter, 48 h; higher = more signal. A general note: A reporter such as luciferase makes a cellular process visible.
Experiment [3] concerns the target Left-right determination factor 2 (Homo sapiens) (UniProt O00292). As to the kind of experiment: small molecules binding LEFTY2 protein – biochemical, small-molecule microarray, 635 nm fluorescence scan, primary screen (AID 1110). To be noted: higher = more signal.
For experiment [4], the target named is Calmodulin-1 (Homo sapiens) (UniProt P0DP23). As to the kind of experiment: small molecules binding calmodulin-1 with EGTA – biochemical, small-molecule microarray, Cy5-labelled CALM1, profiling panel (AID 1111).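 Note: labelled calmodulin applied in Tris saline Tween buffer holding calcium plus EGTA and DTT.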 Particulars: Cy5-CALM1 binding fluorescence, higher = more signal.
For experiment [5] the target is unchanged. Briefly: small molecules binding Ca-loaded calmodulin-1 – biochemical, small-molecule microarray, Cy5-labelled CALM1, plus calcium, artefact control for SMM control-protein annotation, profiling panel (AID 1112).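 Note: score merges spot fluorescence with signal to noise from triplicate slides.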 Particulars: Cy5-CALM1 binding fluorescence, higher = more signal.
Experiment [6] is described as follows: probe aWnt5a binding to arrayed compounds – biochemical, biotinylated probe, 635/667 nm fluorescence, primary screen (AID 1113).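 Note: score merges 667 nm fluorescence intensity with signal-to-noise per printed feature.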 Particulars: small-molecule microarray, higher = more signal.
A short description of experiment [7]: probe aShh binding to arrayed compounds – biochemical, biotinylated probe, 635/667 nm fluorescence, primary screen (AID 1114).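 Note: probe is biotin-labelled aShh protein from a stem cell growth factor screen; measures binding of labelled protein to compounds printed on the slide; score merges feature fluorescence at 667 nm with signal-to-noise.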 Particulars: small-molecule microarray, higher = more signal.
Experiment [8] is described as follows: probe aNog binding to arrayed compounds – biochemical, biotinylated probe, 635/667 nm fluorescence, primary screen (AID 1115).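 Note: probe is biotinylated aNog protein used at 0.15 µg/mL for 1 h at 4 C; z-score combines 667 nm fluorescence of each spot with its signal to noise.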 Particulars: small-molecule microarray, higher = more signal.
The target in experiment [9] is Torsin-1A-interacting protein 1 (Homo sapiens) (UniProt Q5JTV8). As to the kind of experiment: compound microarray binding of lysate hLAP1 – cell lysate, small-molecule microarray, COS7 lysate, 635/667 nm fluorescence, primary screen (AID 1116). Particulars: 635 nm fluorescence, higher = more signal.
For experiment [10], the target named is Alpha-bungarotoxin (Bungarus multicinctus) (UniProt P60615). As to the kind of experiment: compounds binding labelled alpha-BTX control protein – biochemical, small-molecule microarray, Alexa647 label, 635/667 nm fluorescence, artefact control for SMM control protein annotation, profiling panel (AID 1117). Particulars: alpha-BTX-A647 binding fluorescence, higher = more signal.

Another experiment has as its target Albumin (Bos taurus) (UniProt P02769). As to the kind of experiment: compounds binding labelled BSA control protein – biochemical, small-molecule microarray, Alexa647 label, 635/667 nm fluorescence, artefact control for SMM control protein annotation, profiling panel (AID 1118).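 Note: score merges 667 nm emission intensity and signal-to-noise per printed compound spot.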 To be noted: BSA-A647 binding, fluorescence 635 nm, higher = more signal.
Experiment [11] in a line: probe aXIP binding to arrayed compounds – biochemical, NeuroSMM set, 635/667 nm fluorescence, primary screen (AID 1119).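 Note: probe is the protein aXip251-270 applied at 1 µg/mL to compound-printed slides; binding of probe to printed compounds measured as 667 nm fluorescence plus signal to noise.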 Particulars: small-molecule microarray, higher = more signal, called active from +8 up or from −8 down.
Experiment [12] is described as follows: probe aNOTCH3 binding on compound microarray – biochemical, small-molecule microarray, 635/667 nm fluorescence, primary screen (AID 1120).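 Note: probe is a biotin-tagged antibody raised against NOTCH3 rather than NOTCH3 protein; score merges spot fluorescence near 667 nm with spot signal to noise.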 Particulars: higher = more signal.
Experiment [13] can be described thus: probe aNOTCH2 binding on compound microarray – biochemical, small-molecule microarray, 635/667 nm fluorescence, primary screen (AID 1121).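 Note: score merges feature fluorescence read at 667 nm with its signal to noise.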 Particulars: higher = more signal.
For experiment [14], the target named is Carbonic anhydrase 2 (Homo sapiens) (UniProt P00918). As to the kind of experiment: compounds binding carbonic anhydrase 2 – biochemical, small-molecule microarray, Alexa647-labelled CAII, profiling panel (AID 1122). To be noted: CAII-A647 binding fluorescence, higher = more signal.
A short description of experiment [15]: COS7 lysate on small-molecule microarray, probe aHis, 635 nm (AID 1123).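 Note: z-score combines 667nm fluorescence intensity with signal-to-noise per printed compound spot.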 Particulars: COS7 cell lysate, fluorescence, higher = more signal.
Experiment [16] can be described thus: probe aLAP1 signal on lysate-treated microarray – cell lysate, small-molecule microarray, COS7 lysate, primary screen (AID 1124).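 Note: lysate comes from COS7 cells expressing LAP1 and is applied at 0.3 µg/mL; score merges spot fluorescence near 667 nm with signal-to-noise over triplicate slides.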 To be noted: probe aLAP1, fluorescence, higher = more signal.
The next experiment has as its system Sam68 (KHDRBS1). As to the kind of experiment: compounds binding KHDRBS1 protein – biochemical, small-molecule microarray, 635 nm fluorescence, primary screen (AID 1125).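 Note: score merges 667 nm channel intensity with signal to noise over triplicate slides.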 Particulars: higher = more signal.
In experiment [17] the test system is Chordin-like protein 2 (CHRDL2). As to the kind of experiment: compounds binding chordin-like 2 – biochemical, small-molecule microarray, 635 nm fluorescence, primary screen (AID 1126).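 Note: printed compound slides probed with Chrdl2 protein at 4 µg/mL for 1 h at 4 C; score merges 667 nm emission intensity with signal to noise over three replicate slides.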 Particulars: fluorescence 635 nm, higher = more signal.
Experiment [18] concerns the target Concanavalin-A (Canavalia ensiformis) (UniProt P02866). As to the kind of experiment: compounds binding concanavalin A lectin – biochemical, small-molecule microarray, Alexa647 label, 635 nm, artefact control for SMM control protein annotation, primary screen (AID 1127).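 Note: z combines 667 nm emission intensity with signal-to-noise across three replicate slides.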 Particulars: ConA-A647 binding fluorescence, higher = more signal.

Sequence of Alpha-bungarotoxin (Bungarus multicinctus) (P60615 whole entry, looked up): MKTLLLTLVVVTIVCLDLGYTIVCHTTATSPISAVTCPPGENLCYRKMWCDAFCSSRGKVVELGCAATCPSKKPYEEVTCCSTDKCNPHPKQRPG
Sequence of Concanavalin-A (Canavalia ensiformis) (P02866 whole entry, looked up): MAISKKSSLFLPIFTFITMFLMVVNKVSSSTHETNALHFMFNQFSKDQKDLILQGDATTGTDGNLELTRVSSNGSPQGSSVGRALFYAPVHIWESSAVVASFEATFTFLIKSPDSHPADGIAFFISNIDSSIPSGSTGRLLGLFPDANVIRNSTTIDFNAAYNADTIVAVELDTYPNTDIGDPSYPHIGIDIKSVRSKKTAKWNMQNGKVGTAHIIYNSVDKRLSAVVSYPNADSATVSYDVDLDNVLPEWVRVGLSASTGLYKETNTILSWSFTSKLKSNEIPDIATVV
Sequence of Left-right determination factor 2 (Homo sapiens) (O00292 whole entry, looked up): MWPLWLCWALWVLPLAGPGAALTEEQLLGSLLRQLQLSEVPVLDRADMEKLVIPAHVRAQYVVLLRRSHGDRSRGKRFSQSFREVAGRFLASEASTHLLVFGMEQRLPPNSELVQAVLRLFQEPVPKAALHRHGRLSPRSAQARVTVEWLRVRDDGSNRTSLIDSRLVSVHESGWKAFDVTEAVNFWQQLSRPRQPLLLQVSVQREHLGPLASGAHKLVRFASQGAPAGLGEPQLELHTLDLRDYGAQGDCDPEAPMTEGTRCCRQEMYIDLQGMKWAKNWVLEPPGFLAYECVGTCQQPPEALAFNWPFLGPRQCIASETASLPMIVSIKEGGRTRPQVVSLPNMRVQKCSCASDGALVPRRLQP
Sequence of Albumin (Bos taurus) (P02769 whole entry, looked up): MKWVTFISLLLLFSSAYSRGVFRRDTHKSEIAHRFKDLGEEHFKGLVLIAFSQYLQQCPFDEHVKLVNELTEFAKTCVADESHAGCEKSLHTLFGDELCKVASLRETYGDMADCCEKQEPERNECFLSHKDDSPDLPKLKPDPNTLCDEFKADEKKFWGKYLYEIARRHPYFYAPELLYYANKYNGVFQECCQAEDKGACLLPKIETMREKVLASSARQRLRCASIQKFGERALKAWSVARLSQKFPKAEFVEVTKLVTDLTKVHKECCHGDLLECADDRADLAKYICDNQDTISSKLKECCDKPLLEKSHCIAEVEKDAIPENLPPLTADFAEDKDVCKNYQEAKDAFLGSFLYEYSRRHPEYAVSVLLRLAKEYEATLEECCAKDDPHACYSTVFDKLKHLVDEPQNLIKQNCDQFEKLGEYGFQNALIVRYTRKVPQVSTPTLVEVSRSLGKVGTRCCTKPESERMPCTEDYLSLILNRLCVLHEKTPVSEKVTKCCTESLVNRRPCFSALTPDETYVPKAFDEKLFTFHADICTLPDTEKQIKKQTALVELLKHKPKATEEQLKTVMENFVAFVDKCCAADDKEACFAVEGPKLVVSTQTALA
Sequence of Torsin-1A-interacting protein 1 (Homo sapiens) (Q5JTV8 whole entry, looked up): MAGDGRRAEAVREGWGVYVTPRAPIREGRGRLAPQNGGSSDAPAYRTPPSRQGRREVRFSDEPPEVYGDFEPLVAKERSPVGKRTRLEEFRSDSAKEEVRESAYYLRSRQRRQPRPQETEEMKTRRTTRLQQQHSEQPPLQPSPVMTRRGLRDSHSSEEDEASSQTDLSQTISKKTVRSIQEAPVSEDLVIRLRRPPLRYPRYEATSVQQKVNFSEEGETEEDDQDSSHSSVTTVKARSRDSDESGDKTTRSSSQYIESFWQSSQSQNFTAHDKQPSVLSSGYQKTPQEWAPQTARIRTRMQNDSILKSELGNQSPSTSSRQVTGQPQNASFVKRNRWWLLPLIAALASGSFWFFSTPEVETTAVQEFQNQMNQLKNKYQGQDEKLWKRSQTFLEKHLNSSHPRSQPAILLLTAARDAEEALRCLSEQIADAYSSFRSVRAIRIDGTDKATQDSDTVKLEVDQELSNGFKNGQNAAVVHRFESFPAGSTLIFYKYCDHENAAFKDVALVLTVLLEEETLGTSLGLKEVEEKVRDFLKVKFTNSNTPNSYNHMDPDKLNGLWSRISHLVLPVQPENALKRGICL

For `COC(=O)[C@H](C)NC(=O)CCC1CC(OC(=O)NCc2cccc3ccccc23)CC2(CCCC(COC(=O)NCCCN3CCCC3=O)O2)O1` (stereo not given in full), the composite z-score is 1.28 in [1]; 0.943 in experiment [3]; 0.895 in [4]; 0.0029 in experiment [5]; -0.124 in [6]; -0.455 in experiment [7]. Besides, the composite z-score in [8] was -0.436; in experiment [9] it was 0.919; in experiment [10] it was 0.39; with Albumin (Bos taurus), 0.559; in experiment [12], 0.0485; in experiment [13], -0.132. Also, the composite z-score in experiment [14] was found to be 0.378; in experiment [15], 0.519; in [16] it was 0.0377; in the experiment on Sam68 (KHDRBS1), 1.32; in [17] it was 0.131; in experiment [18], 1.1. This compound gave a z-score in [2] of -0.0695. Further, the composite Z-score in [11] is -0.0448 (inactive).

With `CCOC(=O)NN=C1C[C@@H](O)[C@@H](O)[C@@H]2[C@@H]3C(=O)N(C[C@@H]4CCCO4)C(=O)[C@@H]3CC[C@H]12`, the composite z-score in experiment [1] was 0.463; in experiment [3] it was 0.828; in experiment [4] it was -0.47; in experiment [5], -0.593; in [6] it was -0.169; in experiment [7], -0.0146. Further, the composite z-score in experiment [8] is -0.166; in experiment [9], 0.998; in experiment [10], -0.213; in the experiment with Albumin (Bos taurus), 0.34; in experiment [12], -0.0057; in [13], -0.15. Moreover, the composite z-score in [14] is -0.144; in experiment [15], 0.19; in [16], 0.299; with Sam68 (KHDRBS1), 0.31; in experiment [17] it was 0.245; in [18] it was 0.111. Further, the z-score in [2] was -0.0078. Further, the composite Z-score in [11] is -0.161 (inactive).

As for `CON=C1c2cc(OC)ccc2O[C@H](c2cccc(OC)c2)[C@H]1O`, the composite z-score in experiment [1] is 0.365; in experiment [3], 0.601; in experiment [4], -0.332; in experiment [5], -0.729; in experiment [6] it was -0.0165; in experiment [7], 0.172. Also, the composite z-score is -0.0211 in experiment [8]; 0.646 in experiment [9]; -0.0531 in [10]; -0.181 with Albumin (Bos taurus); 0.123 in experiment [12]; 0.0267 in [13]. For the same compound, the composite z-score turned out to be 0.11 in experiment [14]; 0.275 in experiment [15]; 0.332 in [16]; 0.415 in the experiment on Sam68 (KHDRBS1); 0.707 in [17]; 0.267 in experiment [18]. Besides, in experiment [2], the z-score was 7.91. Further, the composite Z-score in [11] was 0.133 (inactive).

Turning to `O=C1C2=CC[C@H]3C(=O)N(Cc4ccccc4)C(=O)[C@H]3[C@H]2[C@H](O)[C@@H]2O[C@H]12`, the composite z-score in experiment [1] was -0.695; in experiment [3] it was 0.101; in experiment [4] it was -0.476; in experiment [5] it was -0.65; in experiment [6], -0.129; in experiment [7] it was -0.0553. The composite z-score is -0.158 in experiment [8]; 0.237 in [9]; 0.0012 in experiment [10]; -0.356 with Albumin (Bos taurus); -0.199 in experiment [12]; -0.167 in [13]. For the same compound, the composite z-score in [14] is 0.0372; in [15], -0.458; in experiment [16], -0.11; in the experiment with Sam68 (KHDRBS1), 0.085; in experiment [17] it was 0.343; in experiment [18] it was -0.707. The compound also gave a z-score in [2] of -5.09. For the same compound, the composite Z-score in experiment [11] is 0.0144 (inactive).

Consider `CC(=O)OC[C@H]1O[C@H](CC=NOCC[C@@H]2C=C[C@H](OC(C)=O)[C@@H](COC(C)=O)O2)C=C[C@@H]1OC(C)=O`, for which the composite z-score was 1.02 in experiment [1]; 0.888 in experiment [3]; -0.981 in experiment [4]; -0.171 in experiment [5]; -0.001 in experiment [6]; -0.0904 in [7]. The composite z-score was -0.216 in experiment [8]; -0.0873 in experiment [9]; 0.408 in experiment [10]; -0.076 with Albumin (Bos taurus); 0.127 in [12]; -0.165 in experiment [13]. Moreover, the composite z-score in experiment [14] is -0.146; in [15] it was -0.489; in experiment [16], -0.099; in the experiment with Sam68 (KHDRBS1) it was 1.29; in experiment [17], 0.973; in [18] it was 0.304. The compound also yielded a z-score in experiment [2] of 0.111. Besides, in [11], the composite Z-score was -0.69 (inactive).
